Source: PubChem (Broad Institute)
miR122 inh = miR-122 suppressors via Renilla sensor increase, primary screen, cell-based, Huh7 psiCHECK-miR122, Renilla luciferase, single point; 48 h; activation, % at 12.5 µM; hit rate 0.14% among 340,000;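 active = mean activation of 30% or more, with every replicate also reaching 30%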;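 also: 0% = median of neutral control wells and 100% = median of positive control wells; higher luciferase signal means stronger suppression of miR-122 activity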
Numbers without * were called inactive. Many of the other results were omitted from the sample, so hits are more common in it than they were.

SMILES	miR122 inh
C[C@H](CO)N1C[C@H](C)[C@@H](CN(C)C(=O)c2ccccn2)Oc2ncc(-c3cccc(F)c3)cc2C1=O	-6
C[C@H]1CN([C@@H](C)CO)C(=O)c2cc(/C=C/c3ccccc3)cnc2O[C@H]1CN(C)C(=O)Cc1ccccn1	1
COCC#Cc1cnc2c(c1)C(=O)N([C@@H](C)CO)C[C@H](C)[C@@H](CN(C)C(=O)Cc1ccccc1)O2	-1
C[C@@H]1CN([C@@H](C)CO)S(=O)(=O)c2ccc(C#Cc3ccncc3)cc2O[C@@H]1CN(C)C(=O)Nc1ccc2c(c1)OCO2	43*
C[C@H](CO)N1C[C@H](C)[C@H](CN(C)C(=O)C2CC2)Oc2ncc(-c3cccnc3)cc2C1=O	-9
CO[C@H]1CN(C)C(=O)c2ccc(NC(=O)Nc3ccccc3)cc2OC[C@@H](C)N(C(C)=O)C[C@H]1C	-2
CO[C@@H]1CN(C)C(=O)c2ccc(NC(=O)Nc3ccc(Cl)cc3)cc2OC[C@H](C)N(C)C[C@H]1C	-4
C[C@@H]1CN([C@H](C)CO)S(=O)(=O)c2ccc(C#C[C@@H](C)O)cc2O[C@@H]1CN(C)C(=O)Cc1ccccn1	-4
C[C@H]1CN([C@@H](C)CO)S(=O)(=O)c2ccc(-c3ccc(C(=O)N(C)C)cc3)cc2O[C@@H]1CN(C)C(=O)C1CCOCC1	-9
C[C@H](CO)N1C[C@H](C)[C@H](CN(C)C(=O)Nc2ccc(F)cc2)Oc2ncc(-c3cccnc3)cc2C1=O	6
CCN(CC)S(=O)(=O)c1cc(C(=O)N(C)CC(=O)Nc2ccc(Cl)cc2)ccc1Cl	-168
CCCNC(=O)N(C)C[C@@H]1Oc2ncc(-c3ccc(C(=O)N(C)C)cc3)cc2C(=O)N([C@@H](C)CO)C[C@@H]1C	1
C[C@H]1CN([C@@H](C)CO)C(=O)c2cc(-c3cncnc3)cnc2O[C@@H]1CN(C)Cc1cncnc1	6
Cc1nn(Cc2ccccc2Cl)c2sc(C(=O)OC3CCCC3=O)cc12 (stereo not drawn)	36*
C[C@H](CO)N1C[C@H](C)[C@H](CN(C)Cc2ccccn2)Oc2ncc(Br)cc2C1=O	-3
C[C@@H]1CN([C@@H](C)CO)S(=O)(=O)c2ccc(C#Cc3ccccc3F)cc2O[C@@H]1CN(C)C(=O)Cc1ccccc1	7
C[C@@H]1CN([C@H](C)CO)S(=O)(=O)c2ccc(-c3ccccc3)cc2O[C@H]1CN(C)C(=O)C1CCCCC1	-95
COc1ccccc1-c1cnc2c(c1)C(=O)N([C@H](C)CO)C[C@H](C)[C@@H](CN(C)Cc1ccccc1)O2	-5
COC(=O)c1c(N)nc(C)n1-c1ccc(OC)cc1	34*
C[C@@H]1CN([C@H](C)CO)S(=O)(=O)c2ccc(-c3ccccc3)cc2O[C@@H]1CN(C)Cc1cccnc1	-14
C[C@H](NC(=O)C[C@H]1CC[C@@H]2[C@@H](COc3ccc(NS(=O)(=O)c4ccc(Cl)cc4)cc3C(=O)N2C)O1)c1ccccc1	45*
COc1cccc(C#Cc2ccc3c(c2)O[C@H](CN(C)C(=O)CN2CCOCC2)[C@H](C)CN([C@@H](C)CO)S3(=O)=O)c1	-28
COCC(=O)N(C)C[C@H]1Oc2cc(C#Cc3cccnc3)ccc2S(=O)(=O)N([C@H](C)CO)C[C@H]1C	51*
CCCC#Cc1ccc2c(c1)O[C@H](CN(C)C(=O)CC)[C@H](C)CN([C@@H](C)CO)S2(=O)=O	-1
COc1cccc(-c2cnc3c(c2)C(=O)N([C@@H](C)CO)C[C@@H](C)[C@H](CN(C)CC2CCOCC2)O3)c1	4
SMILES	miR122 inh
CC(=O)C1=C(c2ccc(Br)cc2)C(=O)c2ccccc2C1=O	76*
CO[C@H]1CN(C)C(=O)c2cc(NS(=O)(=O)CC(F)(F)F)ccc2OC[C@H](C)N(C)C[C@H]1C	-2
COc1ccccc1C#Cc1ccc2c(c1)O[C@H](CN(C)Cc1cncnc1)[C@@H](C)CN([C@H](C)CO)S2(=O)=O	-22
Cc1ccccc1-c1ccc2c(c1)O[C@@H](CN(C)C(=O)Nc1ccccc1)[C@H](C)CN([C@@H](C)CO)S2(=O)=O	6
C[C@@H]1CN([C@@H](C)CO)C(=O)c2cc(/C=C/c3ccccc3)cnc2O[C@H]1CN(C)Cc1ccccc1F	-19
C/C=C/c1cnc2c(c1)C(=O)N([C@@H](C)CO)C[C@@H](C)[C@@H](CN(C)CC1CCOCC1)O2	0
COc1ccccc1NC(=O)N(C)C[C@@H]1Oc2ncc(C#CCC(C)C)cc2C(=O)N([C@H](C)CO)C[C@H]1C	-4
C[C@@H]1CN([C@H](C)CO)S(=O)(=O)c2ccc(C#CCC3CCCC3)cc2O[C@@H]1CN(C)C(=O)CC1CC1	-12
CCCC#Cc1ccc2c(c1)O[C@H](CN(C)C(=O)CC)[C@H](C)CN([C@H](C)CO)S2(=O)=O	1
C/C=C/c1ccc2c(c1)O[C@@H](CN(C)S(=O)(=O)c1ccccc1OC)[C@H](C)CN([C@@H](C)CO)S2(=O)=O	-3
CC(C)CC#Cc1ccc2c(c1)O[C@@H](CN(C)C(=O)C1CCOCC1)[C@H](C)CN([C@H](C)CO)S2(=O)=O	-6
C[C@H](CO)N1C[C@H](C)[C@H](CN(C)C(=O)C2CC2)Oc2cc(-c3ccncc3)ccc2S1(=O)=O	5
C[C@@H]1CN([C@H](C)CO)C(=O)c2cc(-c3ccc(F)cc3)cnc2O[C@H]1CN(C)Cc1cccnc1	-2
